Assay results taken from PubChem BioAssay AID1063 (University of Pittsburgh Molecular Library Screening Center, 2008).
Out of some 200,000 compounds screened, about 18,000 (9%) were called active. Cut-off read from the data, not from the text of the source: active = inhibition above about 50%; inactive = the rest. The entries come from a sample that favours actives as a whole.

Assay: antileishmanial activity against promastigotes – primary screen (AID 1063);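 note: promastigotes grown with compound for 44 hours at 28 °C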
Conditions: Leishmania major promastigotes, resazurin fluorescence viability; at 10 µM; active compounds read high

Row | Structure (SMILES) | inhibition
1 | CCN(CC)CCNc1nc(-c2ccc(OC(F)F)cc2)c(C)s1 | 99.4% (active)
2 | Cc1cc(C)n(-c2nnc(N3CCN(c4ccccc4)CC3)nn2)n1 | 10.3% (inactive)
3 | Cc1ccc(Cc2nc(-c3cccc(C)c3)no2)cc1 | -3.66% (inactive)
4 | CCS(=O)(=O)N1Cc2ccccc2CC1C(=O)Nc1nc2ccc(F)cc2s1 (stereo unspecified) | 19.1% (inactive)
5 | CCc1ccc(NC(=O)C(=O)N/N=C(\C)CC(=O)NCCOC)cc1 | -2.29% (inactive)
6 | CCOC(=O)c1c(NC(=O)CCl)sc(C(=O)N(CC)CC)c1C | 100% (active)
7 | CCOC(=O)c1sc2nc(C)nc(Nc3ccc(OC)c(OC)c3)c2c1C | -0.22% (inactive)
8 | CCOc1cc(NC(=O)c2ccccn2)c(OCC)cc1NC(=O)c1ccc(OC)cc1 | -3.96% (inactive)
9 | COc1ccc([N+](=O)[O-])cc1N(CC(O)Cn1nnc2ccccc21)S(=O)(=O)c1ccc(C)cc1 (stereo unspecified) | 99% (active)
10 | CCCC(=O)OCC(=O)Nc1cc(Cl)ccc1[N+](=O)[O-] | -6.12% (inactive)
11 | COc1ccc(C2CC(c3ccccc3)=NN2C(=O)COC(=O)COc2ccccc2)cc1 (stereo unspecified) | 2.56% (inactive)
12 | COc1ccc(OC)c(C(=O)c2ccc(C(=O)O)cc2)c1 | -2.29% (inactive)
13 | CCOc1ccc(NC(=O)CN(C)CC(=O)Nc2cccc(Cl)c2C)cc1OCC | 84.2% (active)
14 | Fc1cnc(N2CCOCC2)nc1NCc1ccccc1 | 0.72% (inactive)
15 | O=[N+]([O-])c1cccc(Nc2c3ccccc3nc3ccccc23)c1 | 69.1% (active)
16 | CCOC(=O)CN1CCC(c2ccccc2)CC1 | -3.4% (inactive)
17 | CCC1CCCCN1CCCNC(=O)Cn1nc(-c2ccccc2)ccc1=O (stereo unspecified) | -4.42% (inactive)
18 | COc1ccc(CCNS(=O)(=O)c2ccc(F)cc2)cc1OC | -4.28% (inactive)
19 | Cc1cc(C)c2c(NC(=O)C3CC3)nn(C)c2n1 | -2.35% (inactive)
20 | O=C(Cc1ccc([N+](=O)[O-])cc1)N/N=C/c1ccco1 | 2.95% (inactive)
21 | COc1cc([N+](=O)[O-])ccc1NC(=O)CN1CCCC1 | -4.3% (inactive)
22 | COc1ccc(/C=N/NC(=O)C(C)N(c2ccc(OC)cc2)S(C)(=O)=O)cc1 (stereo unspecified) | 4.55% (inactive)
23 | Cc1c(NC(=S)NC(=O)CCc2ccccc2)c(=O)n(-c2ccccc2)n1C | -2.93% (inactive)
24 | Cc1occc1C(=O)Nc1nnc(C2CCCCC2)s1 | 7.17% (inactive)

Row | Structure (SMILES) | inhibition
25 | CCOC(=O)C1(CC2CCCCO2)CCN(Cc2nc(-c3cccs3)oc2C)CC1 (stereo unspecified) | 19.6% (inactive)
26 | Cn1cnnc1SCc1nnc(-c2ccccc2Br)o1 | -7.2% (inactive)
27 | CCCc1[nH]nc2c1C(c1ccc(OC)c(Cn3nc(C)c(Br)c3C)c1)C(C#N)=C(N)O2 (stereo unspecified) | 41.6% (inactive)
28 | COc1ccc(C(=O)COC(=O)c2ccc3ccccc3n2)cc1 | -7.38% (inactive)
29 | O=C(c1cn2ccccc2n1)N1CCc2c([nH]c3ccccc23)C1c1ccccn1 (stereo unspecified) | 13.8% (inactive)
30 | CCCCNC(=O)CCn1c(=O)c2ccccc2n(Cc2cc(C)ccc2C)c1=O | 58% (active)
31 | CCOc1c(CNCc2ccc(C(=O)O)cc2)cccc1OC | -5.92% (inactive)
32 | CCCNC(=S)N1CCC(NC(=O)C23CC4CC(CC(C4)C2)C3)CC1 | -3.43% (inactive)
33 | N/C(=N\OC(=O)Cc1ccccc1[N+](=O)[O-])c1ccc(Br)cc1 | 10.7% (inactive)
34 | Cc1ccc(NC(=O)Nc2cccc(C(F)(F)F)c2)nc1 | 11% (inactive)
35 | N#Cc1ccc(C(c2nnnn2CCc2ccccc2)N2CCCCCC2)cc1 (stereo unspecified) | 16.3% (inactive)
36 | Cc1ccccc1-n1cc(CNC(=O)CC2C(=O)NCCN2C/C=C/c2ccccc2)cn1 (stereo unspecified) | -1.38% (inactive)
37 | CCC1=C/C(=C\c2ccc3c(c2)OCO3)C(=O)S1 | 78.2% (active)
38 | O=C(CCN1C(=O)C2C3C=CC(C3)C2C1=O)Nc1ccccc1F (stereo unspecified) | -3.49% (inactive)
39 | O=C(c1ccc(F)cc1)N1CCC(n2nnc3ccccc32)CC1 | 1.08% (inactive)
40 | CCOC(=O)c1cnc(-n2nc(C)cc2C)nc1-n1nc(C)cc1C | 33% (inactive)
41 | CCOc1ncccc1C(=O)OCC(=O)NC1CC1 | 4.89% (inactive)
42 | CCN(c1ccccc1)S(=O)(=O)c1ccc(C(=O)Nc2nccs2)cc1 | 72.2% (active)
43 | O=C(/C=C/c1ccco1)Nc1ccc(Oc2ccccc2)cc1 | 99.6% (active)
44 | CC(C)CCNC(=O)Cn1c(=O)oc2cc(S(=O)(=O)N3CC(C)CC(C)C3)ccc21 (stereo unspecified) | -10.9% (inactive)
45 | O=S(=O)(c1ccccc1)N(CC(O)CN1CCCCC1)c1ccccc1 (stereo unspecified) | 45% (inactive)
46 | Cc1ccsc1C1C(C#N)=C(N)OC2=C1C(=O)CC(C)(C)C2 (stereo unspecified) | 9.53% (inactive)
47 | Nc1c(C(=O)NCc2ccccc2)nnn1Cc1cccc(Cl)c1 | -2.28% (inactive)
48 | NS(=O)(=O)c1ccc(NC(=S)Nc2ccc(Br)c(Cl)c2)cc1 | 10.7% (inactive)

Row | Structure (SMILES) | inhibition
49 | CCn1cc(CN2CCCC(CNS(=O)(=O)Cc3ccccc3)C2)cn1 (stereo unspecified) | 50.3% (active)
50 | COc1cc2c(cc1OC)C(Nc1ccc(S(N)(=O)=O)cc1)=NC(C)(C)C2 | -2.7% (inactive)
51 | CNC(=S)N/N=C/c1cn(Cc2ccc(C)cc2)c2ccccc12 | 62.8% (active)
52 | Cc1nn(C)c(C)c1S(=O)(=O)N1CCC(CO)(Cc2ccc(Cl)cc2)CC1 | 2.5% (inactive)
53 | Cc1cccc(NC(=S)NCCN(C2CCCCC2)C2CCCC2)c1 | 37.4% (inactive)
54 | COc1ccc(-c2nn(C)c(=O)c3ccccc23)cc1NC(=O)COc1ccccc1 | 8.76% (inactive)
55 | CCOC(=O)c1cnn(Cc2ccccc2Cl)c1N | 0.00878% (inactive)
56 | CC(NC(=O)COC(=O)c1ccc2c(c1)OCO2)c1ccccc1 (stereo unspecified) | -3.45% (inactive)
57 | Cc1ccccc1CN1C[C@@H]2C[C@@H](c3ccc4nsnc4c3)N3CCC[C@@]23C1=O | 78.4% (active)
58 | CC1CCCC(C)N1CCCNC(=O)c1cc2c(=O)n(C)c3ccccc3c2n1C (stereo unspecified) | 8.51% (inactive)
59 | Cn1cnnc1Sc1ccc(S(C)(=O)=O)cc1[N+](=O)[O-] | -6.44% (inactive)
60 | O=C(Cn1c(N2CCN(C/C=C/c3ccccc3)CC2)nc2ccccc21)c1ccccc1 | 53.2% (active)
61 | O=C(N/N=C/c1ccc([N+](=O)[O-])cc1)C(=O)N1CCCC1 | -5.07% (inactive)
62 | CCN(CC)CCNS(=O)(=O)c1ccc(/C=C/C(=O)O)cc1 | -2.33% (inactive)
63 | CCOC(=O)C1=C(CN2CCc3ccccc32)NC(=O)NC1c1ccc(Cl)cc1 (stereo unspecified) | 55.5% (active)
64 | CC1=C/C(=N\OS(=O)(=O)c2ccccc2)C=CC1=O | 100% (active)
65 | CONc1nc2nonc2nc1NOC | -1.47% (inactive)
66 | COc1ccccc1NC(=O)c1cc(Cl)nnc1Cl | 15.6% (inactive)
67 | COc1ccc(NC(=S)NCC2CCN(c3ccc(OC)cc3)C2)cc1 (stereo unspecified) | 74.9% (active)
68 | C=CCn1c(CNC(=O)c2ccco2)nnc1SCC(=O)c1ccc(OC)cc1 | -7.42% (inactive)
69 | Cc1ccc(NC(=S)NC(=O)c2ccc(-c3ccccc3)cc2)c(C)c1 | -4.31% (inactive)
70 | CN(CC(=O)Nc1ccc(S(=O)(=O)N2CCCC2)cc1)Cc1ccc(Cl)c(Cl)c1 | 92% (active)
71 | Nn1c(SCC(=O)Nc2nccs2)nncc1=O | -3.46% (inactive)
72 | COc1ccc(OC)c(NC(=O)CN(Cc2ccc(Cl)cc2)S(C)(=O)=O)c1 | 90.1% (active)

Row | Structure (SMILES) | inhibition
73 | C/C(N)=C(/C#N)C(=O)COC(=O)c1cc(-c2ccc(C)cc2)nc2ccccc12 | 18.1% (inactive)
74 | Cc1cc(C(=O)NNC(=O)CCC2CCCCC2)c(C)o1 | -8.93% (inactive)
75 | O=C(COc1ccccc1)Nc1ccc(N2CCN(C(=O)c3cccs3)CC2)cc1 | -3.12% (inactive)
76 | CN1CCN(CCC(=O)N/N=C/C=C2\N(C)c3ccccc3C2(C)C)CC1 | 4.61% (inactive)
77 | CCC(C)NC(=O)CCCc1ccccc1 (stereo unspecified) | 13.2% (inactive)
78 | Oc1oc(-c2ccccc2Br)nc1/C=N/c1ccccn1 | -5.62% (inactive)
79 | CC(CO)NCC12CC3CC(CC(C3)C1)C2 (stereo unspecified) | 7.47% (inactive)
80 | CCOP(=O)(OCC)C(Nc1ccc([N+](=O)[O-])cc1)c1ccc(Cl)cc1 (stereo unspecified) | 36.9% (inactive)
81 | COc1ccc(/C=C/CN2CCN(Cc3ccc(C)cc3)C(CCO)C2)cc1 (stereo unspecified) | 67.4% (active)
82 | Cc1ccc2[nH]c(=O)c(CC=C(Cl)Cl)c(C)c2c1 | 5.81% (inactive)
83 | O=C(COC(=O)c1ccc(Cl)nc1)NCc1cccs1 | -8.06% (inactive)
84 | CCc1ccc(CN(C)Cc2nc(Cc3ccccc3)no2)nc1 | 14% (inactive)
85 | COc1ccc(C(=O)NC(=S)Nc2ccc(Cl)cn2)cc1OC | -4.99% (inactive)
86 | Cc1ccc(C(=O)N/C(=C/c2ccco2)C(=O)NCCc2c[nH]c3ccccc23)cc1C | 32.8% (inactive)
87 | O=C1CCCCC(=O)c2ccccc2N1 | 0.26% (inactive)
88 | Cc1ccc(C)c(NC(=O)CCC(=O)N/N=C2/CC(=O)CC(C)(C)C2)c1 | -2.4% (inactive)
89 | Cn1c(=O)n(Cc2ccco2)c(=N)c2c3c(sc21)CCCC3 | 13.8% (inactive)
90 | O=C(C(=O)N1CCc2ccccc2C1)c1c[nH]c2ccccc12 | 4.91% (inactive)
91 | c1ccc(C2=Nc3cccc4cccc(c34)N2)cc1 | 19.1% (inactive)
92 | O=C(NCC1COc2ccccc2O1)C1(c2ccccc2)CCCC1 (stereo unspecified) | 4.71% (inactive)
93 | CCCNC(=O)c1c(Cl)cnn1-c1ccc(C)cc1 | 6.12% (inactive)
94 | Cc1nc2cc(NC(=O)NC3CC3)ccc2n1C | -6.22% (inactive)
95 | Cc1ccc(C2CC(c3cccc(Br)c3)n3nc(N)nc3N2)cc1 (stereo unspecified) | 89.8% (active)
96 | COc1ccc(-n2nnnc2SCC(=O)NCc2cccs2)cc1 | -3.26% (inactive)
